# Measured values published in ChEMBL document CHEMBL4513216, “Probing the Open Global Health Chemical Diversity Library for Multistage-Active Starting Points for Next-Generation Antimalarials” (ACS Infect Dis, 2020).
# Among all 69,000 compounds or so, about 8,600 (12%) showed an effect of 50% or more. Many of the other results were omitted from the sample, so strong results are more common in it than they were.
# Test system: Plasmodium berghei
# Test: Screen against P. berghei liver stage (PbLuc), transformed with Luciferase, at 10uM
# Type: functional, HepG2
# Details: tested at 10 uM
row,SMILES,INHIBITION [%]
1,Cc1ccc(-n2cc(C)cn2)c(NC(=O)NC2(C)CCOC2)c1 (configuration not stated),56.3
2,c1ccc2c(c1)CC(Cc1cc(N3CCCC3)cnn1)CO2 (configuration not stated),13
3,CC(=O)c1cc(CN2C[C@@H]3CC[C@H]2CN(Cc2c(C)noc2C)C3)cs1,-33.5
4,Cc1nccn1C1CCCN(C(=O)c2ccc3c(c2)COC3)C1 (configuration not stated),57.8
5,CNC(=O)c1cccc(CCNc2ccc(C#N)cn2)c1,-11
6,C=C/C=c1\c(=C/C)oc2c(NCc3ccccc3)nc(CC)nc12,22.5
7,Nc1nccc(NCc2cc3n(n2)CCCN(C(=O)C2CCC2)C3)n1,28.5
8,CC(NCc1ccc(F)cc1)c1ccc(S(C)(=O)=O)cc1 (configuration not stated),25.5
9,N#Cc1cc(NC(=O)c2cc[nH]n2)ccc1N1CCC(O)CC1,9.65
10,CCNc1cc2c(nn1)CCN(C(=O)c1c(C)noc1C)C2,14.1
11,Cc1ccc(C(=O)N2CCCN(C)c3ccc(F)cc32)o1,16.5
12,CCC(CC)C(O)CNC(=O)Nc1cc(C)nn1C (configuration not stated),11.6
13,Cn1cc(C(=O)NCc2cn3c(n2)CN(Cc2ccccn2)CC3)cn1,53
14,CC(C)NC(=O)N1CC[C@@H](N(C)C)[C@@H]1Cc1ccncc1,28.2
15,COc1ccc(C(C)N(C)Cc2nc3c(cnn3C)c(=O)[nH]2)cc1 (configuration not stated),0.7
16,O=C(Cn1ccnc1)N1C[C@@H]2CC[C@H](Oc3ccccc3)[C@@H]2C1,24.5
17,N#CCSCCCN1CCN(C(=O)C2CCCC2)CC1,50.7
18,CC(=O)N1CC2(CCN(C(=O)N(C)C)CC2)c2cc(C)ccc21,37.8
19,Cc1ccccc1OC1CN(Cc2c(C)nc3ccccn23)C1,91.8
20,Cc1ccc(-c2nnc(CNCCn3cccn3)o2)cc1,37.9
21,Cc1nc(CN(C)C(=O)c2ccc(Cn3cnnn3)cc2)cs1,16.5
22,c1ccc(N2CCC3(COCCN(Cc4cccs4)C3)C2)nc1 (configuration not stated),-7.28
23,Cc1nc(-c2ccccc2)sc1CSCCC(N)=O,60.8

row,SMILES,INHIBITION [%]
1,CCN(Cc1nc2c(cnn2C)c(=O)[nH]1)c1ccccc1,46.2
2,COCCN1C(=O)CCC12CCC(NCc1cccc(C)n1)CC2 (configuration not stated),41
3,Cc1ccc(C)c(NC(=O)Cn2cc(I)cn2)c1,49.1
4,Cn1cc(C(=O)N[C@@H]2CN(Cc3cccs3)[C@@H]3CCCO[C@@H]32)cn1,15.1
5,O=C(c1cccnc1)N1CCN(c2ccc(-n3cccc3)nn2)CC1,0.647
6,CC(C)(CCS(C)(=O)=O)CNC(=O)NC1CCCCC1(C)C (configuration not stated),-11.1
7,OCC1CCCCN1Cc1cc(O)c2cccc(F)c2n1 (configuration not stated),27.6
8,CC(=O)c1cc(CC(=O)NCc2ccc(CN(C)C)cc2)cs1,50.1
9,Cn1nnnc1SC1CCCN(c2ccccc2Cl)C1=O (configuration not stated),-40
10,O=C(c1ccc(Cl)s1)N1CCC2(COc3ncccc3S(=O)(=O)N2)C1 (configuration not stated),2.69
11,COCCN1C2(CCN(C(=O)c3cccs3)C2)c2ccccc2S1(=O)=O (configuration not stated),8.03
12,O=C1NC2(CCN(C/C=C/c3ccccc3)CC2)CC1c1ccccc1 (configuration not stated),63.8
13,COc1ccnc(N2CCN(C(=O)c3ccc(Cl)o3)CC2)n1,-9.76
14,CSCCCN1C[C@H](NC(=O)c2ccc(C#N)nc2)[C@@H](C2CC2)C1,27.4
15,O=C(NCC1COCc2c(-c3cccnc3)nnn2C1)c1cccs1 (configuration not stated),43.2
16,Cc1cnc(N2CCC(c3ccccc3)CC2)nc1-c1ccnn1C,68
17,COc1ccc(CNCC2(COc3cccnc3)C[C@@H](O)[C@@H](O)C2)cc1 (some centres not stated),25.3
18,Cc1nc(CN2CCN(c3cncc(Cl)n3)CC2)no1,14.6
19,CN(C)C1CCN(C(=O)c2n[nH]c3c2CCN(CC2CCC2)C3)CC1,-39
20,Cc1ccccc1C(=O)NCc1ccc(N2CCNC(=O)C2)cc1,15.1
21,Cc1ccc(-c2cc(C)nc(C3CCCN3S(C)(=O)=O)n2)cc1 (configuration not stated),-70.8
22,c1ccc2c(c1)CCN(c1nc(N3CCOCC3)c3nn[nH]c3n1)C2,54
23,CCn1cc(CN2CCC(c3ccncc3)CC2)cc1C#N,13

row,SMILES,INHIBITION [%]
1,O=c1[nH]cccc1-c1nccc(C2(c3ccccc3Cl)CCNCC2)n1,33
2,CCC(CC)NCC(c1ccccn1)N1CCOCC1 (configuration not stated),65.6
3,Cc1nn(C)cc1-c1cc(-c2cn(C)nc2C)n(CC(=O)NC2CC2)n1,15.2
4,CCc1ncncc1C(=O)N1CCN(Cc2ccsc2)CC1,31.9
5,CCc1nc2n(n1)CC(NCc1cnn(Cc3ccccc3)c1)CC2 (configuration not stated),-2.19
6,COc1no[n+]([O-])c1-c1ccccc1,63.5
7,COc1ccc2c(c1)OCC(Cc1cncc(N)c1)C2 (configuration not stated),61.1
8,CNS(=O)(=O)c1cnccc1N1CCN(C(C)C)CC1,-5.26
9,CN(C)CC(=O)N1Cc2cc(-c3cc[nH]n3)ccc2C1c1cnco1 (configuration not stated),-19.8
10,CCOc1ccc(NCC(=O)NCC(=O)N2CCCC2)c(C(F)(F)F)c1,16.5
11,Cc1ccc(C2COCCN2C(=O)c2ccc(C#N)cc2)o1 (configuration not stated),32
12,NS(=O)(=O)Cc1ccc(CNc2cncc(-n3cccn3)n2)cc1,11.6
13,CCS(=O)(=O)N1CC[C@@H]2[C@H]1CCC(=O)N2CCOC,24.9
14,CCC1CN(C(=O)NCCOc2ccc3c(c2)OCO3)CCO1 (configuration not stated),30.2
15,CC(C)NC(=O)N1CCC2(CC1)COc1ccccc1S(=O)(=O)N(C)C2,4.57
16,c1coc(-c2noc(CN3CCCCC3Cn3cncn3)n2)c1 (configuration not stated),17.4
17,Cc1ncc(CO)c(CN2CCCC2c2nc3c(C)cccc3[nH]2)c1O (configuration not stated),-125
18,CC(C)COCC1CN(Cc2ccsc2)Cc2ncn(C)c21 (configuration not stated),16.4
19,CC(C)(C)CN1CCCC(O)(CN2CCc3[nH]ncc3C2)C1=O (configuration not stated),22.6
20,CCN(CC)c1ncnc2c1CCN(c1ccc(C)nn1)CC2,52.1
21,N#Cc1cccnc1NCc1ccc(S(=O)(=O)NC2CC2)cc1,-15.2
22,Cc1n[nH]c(C)c1-c1nccnc1CC1CCCN(C)C1 (configuration not stated),23.2
23,O=C(c1ccoc1)N1C[C@@H]2OCCN(c3ncccn3)[C@@H]2C1,-4.32

row,SMILES,INHIBITION [%]
1,CO[C@H]1CN(C(C)C)C[C@@H]1NC(=O)Nc1ccc(C(F)(F)F)cc1,40.3
2,Cc1cc(CN2CCC(N(C)Cc3nnc(C4CC4)n3C)C2)on1 (configuration not stated),19.2
3,O=C(CCn1cc(Cl)cn1)N1CCCC(O)(CO)CC1 (configuration not stated),-15.6
4,CN(C)CCn1c(=O)oc2ccc(NC(=O)N3CCCCCC3)cc21,17.5
5,C[C@@H](NC(=O)c1cccnc1)c1onc(-c2ccccc2)c1C(=O)O,7.5
6,Cc1nc(CN2CCCC(NCc3ccc(Cl)s3)C2)no1 (configuration not stated),26.5
7,NC1CC(C(F)(F)F)=NC=C1c1ccccc1 (configuration not stated),4.08
8,Cc1ccc(C)c(-n2cc(CN3CC[C@@H](O)C3)c(-c3ccccc3)n2)c1,39.9
9,CC(NC(=O)c1nc(=O)[nH][nH]1)c1ccc(OCC2CC2)c(F)c1 (configuration not stated),5.53
10,O=C1NCCN(C(=O)CCN2CCCO2)C1c1cccc(F)c1 (configuration not stated),5.15
11,O=C1CN(C(=O)CN(CC2CCC2)CC(F)(F)F)CCN1,31
12,CC(C)CC(NC(=O)c1ccco1)c1nc2cccnc2n1C (configuration not stated),48
13,Cn1c(CN2CCCC2)nnc1C1CCCN(C(=O)CN2CCCC2)C1 (configuration not stated),21.2
14,COC(=O)NCC(=O)NC1(C)CCc2ccccc2C1 (configuration not stated),7.3
15,O=C(c1ccccn1)N1CCC2(CCCN(c3nncs3)C2)C1 (configuration not stated),28.5
16,Cc1ccc(-c2nc(CN3CCOCC3)no2)cc1N1CCNC1=O,30
17,Cc1c(NCc2cccc(C#N)c2)cccc1S(=O)(=O)NC1CC1,67.5
18,C=C(C)CN1CCC(NC(=O)NCCc2cccc(C(N)=O)c2)CC1,57.3
19,Cc1nc(C(=O)N2CCC(c3cc(CCO)n(C)n3)C2)co1 (configuration not stated),19.3
20,O=C(CCN1CCCC1)N1CC[C@@H](c2ccc3ccccc3c2)[C@H](O)C1,52.2
21,CS(=O)(=O)NC[C@@H]1OC[C@H]2CN(Cc3ccccc3)CC[C@H]21,-54.9
22,O=C(CCNC(=O)c1ccoc1)Nc1ccc(F)cc1F,59
23,CCOc1ccc(CN2CCC(c3ccn[nH]3)C2)cc1CO (configuration not stated),43.85

row,SMILES,INHIBITION [%]
1,Cc1ccc(C)c(C(=O)N2CCC3(CCC(=O)N(CC(N)=O)C3)CC2)c1,15.2
2,CN1C(=O)[C@@H]2CC[C@H]1CN(C(=O)Nc1cccc3ccccc13)C2,-42.1
3,CCc1csc(C2CCCN(C(=O)c3ccc4[nH]nnc4c3)C2)n1 (configuration not stated),-10.1
4,Cc1ccc(N(Cc2ccco2)C(=O)Cc2cc(=O)n(C)[nH]2)cc1,39.5
5,CCS(=O)(=O)Cc1csc(-c2ccc(S(C)(=O)=O)cc2)n1,3.4
6,CCCC(=O)Nc1cccc(C(=O)N(C)CCCC2CCCO2)c1 (configuration not stated),33.7
7,COCCN1CC[C@H](OC)[C@@H]1Cc1ccccc1,10
8,O=C(NC1CC1)C1CCc2nnc(-c3cccc(C(F)(F)F)c3)n21 (configuration not stated),17.6
9,c1cc(COC[C@H]2CCC[C@]23CNCCO3)ccn1,53
10,COCc1noc(Cn2c(C)cc(C(F)(F)F)cc2=O)n1,41.2
11,CC(CNC(=O)N1CCS(=O)(=O)CC1)Cc1cccs1 (configuration not stated),16.1
12,NC(=O)CCc1cccc(C2CCNCC2)n1,6.26
13,Cc1nnn2c1COC(CNCc1nccs1)C2 (configuration not stated),-3.24
14,CC(C)(C)c1ncc(C(=O)NCCSc2ccccn2)c(O)n1,69.1
15,CC(C)Nc1ccc2nc(C3CCN(C(C)C)CC3)nn2c1,-7.35
16,c1cnc2c(c1)cc([C@H]1CCCO1)n2CCN1CCCCC1,35.3
17,CN1CCOCC2(CCCN(C(=O)c3cn(C)cn3)C2)C1 (configuration not stated),-57.7
18,c1cncc(N2CCCC3(CCN(CC4CCCO4)CC3)C2)c1 (configuration not stated),3.58
19,Cc1nc(N(C)C)cc(C2(C)CCCNC2)n1 (configuration not stated),8.42
20,CC(C)OCCCNC(=O)CS(=O)(=O)Cc1ccc(Cl)cc1,9.64
